Source: PubChem
The list is not random: actives were taken first. Their share in the collection is about 7.6%.
KB-V1 MDR tox: qHTS assay for MDR1-selective chemotherapeutics: Primary screen using the drug-selected MDR subline cells KB-V1; KB-V1 MDR cells viability, CellTiter-Glo, 72 h; Potency, µM (series often up to 46.1 µM), hits mostly cytotoxic; 3.4% of 400,000 active; AID 1347076, 2019; also: nearly all actives have a fitted effect of over 60% in size
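KB-V1, DMEM (no phenol red) + 10% FBS; cpd pin-transferred, titration series; 72 h, 37 degrees C; CellTiter-Glo, luminescence. Data normalized, curve-fit.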
KB-3-1 tox: qHTS assay for MDR1-selective chemotherapeutics: Primary screen using the parental adenocarcinoma cell KB-3-1 | Potency, µM (highest dose often 46.1 µM), hits mostly cytotoxic | 1.4% of 400,000 active | KB-3-1 viability, CellTiter-Glo ATP luminescence, 72 h; also: nearly all actives have a fitted effect of over 60% in size
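72 h, 37 °C compound treatment of KB-3-1 parental cells; CellTiter-Glo added, 10 min, luminescence read. Data corrected against DMSO-only plates and normalized before curve fitting.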
SW480 rereplic: A quantitative high throughput screen for small molecules that induce DNA re-replication in SW480 colon adenocarcinoma cells | SW480 DNA re-replication, Hoechst DNA content imaging, 48 h | Potency, µM (top dose mostly 46.1 µM), usual class: activators | 1.8% of 340,000 active | AID 624297, 2012; also: nearly all actives have a fitted effect of over 55% in size
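DNA re-replication was detected as more nuclei of elevated Hoechst intensity after 48 hr exposure to compound (23 nL pinned per well of 250 cells).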
MCF10A rereplic: A quantitative high throughput screen for small molecules that induce DNA re-replication in MCF 10a normal breast cells. MCF 10A DNA re-replication, Hoechst nuclear intensity, 48 h. Potency, µM (doses to about 46.1 µM), usual class: activators. 2.9% of 350,000 active; also: nearly all actives have a fitted effect of over 50% in size
hERG WT inh: qHTS for Inhibitors of KCHN2 3.1: Wildtype qHTS | Voltage-gated inwardly rectifying potassium channel KCNH2 (Homo sapiens), Q12809 | U2OS, BacMam KCNH2, thallium flux FluxOr; active compounds read low | activity change, % at 1.84 µM | 0.37% of 340,000 active | AID 720551, 2013;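 active = maximum activity change below -70%; inconclusive = maximum activity change between -70% and -50%; inactive = maximum activity change above -50%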
Target sequence (Q12809 whole entry, looked up): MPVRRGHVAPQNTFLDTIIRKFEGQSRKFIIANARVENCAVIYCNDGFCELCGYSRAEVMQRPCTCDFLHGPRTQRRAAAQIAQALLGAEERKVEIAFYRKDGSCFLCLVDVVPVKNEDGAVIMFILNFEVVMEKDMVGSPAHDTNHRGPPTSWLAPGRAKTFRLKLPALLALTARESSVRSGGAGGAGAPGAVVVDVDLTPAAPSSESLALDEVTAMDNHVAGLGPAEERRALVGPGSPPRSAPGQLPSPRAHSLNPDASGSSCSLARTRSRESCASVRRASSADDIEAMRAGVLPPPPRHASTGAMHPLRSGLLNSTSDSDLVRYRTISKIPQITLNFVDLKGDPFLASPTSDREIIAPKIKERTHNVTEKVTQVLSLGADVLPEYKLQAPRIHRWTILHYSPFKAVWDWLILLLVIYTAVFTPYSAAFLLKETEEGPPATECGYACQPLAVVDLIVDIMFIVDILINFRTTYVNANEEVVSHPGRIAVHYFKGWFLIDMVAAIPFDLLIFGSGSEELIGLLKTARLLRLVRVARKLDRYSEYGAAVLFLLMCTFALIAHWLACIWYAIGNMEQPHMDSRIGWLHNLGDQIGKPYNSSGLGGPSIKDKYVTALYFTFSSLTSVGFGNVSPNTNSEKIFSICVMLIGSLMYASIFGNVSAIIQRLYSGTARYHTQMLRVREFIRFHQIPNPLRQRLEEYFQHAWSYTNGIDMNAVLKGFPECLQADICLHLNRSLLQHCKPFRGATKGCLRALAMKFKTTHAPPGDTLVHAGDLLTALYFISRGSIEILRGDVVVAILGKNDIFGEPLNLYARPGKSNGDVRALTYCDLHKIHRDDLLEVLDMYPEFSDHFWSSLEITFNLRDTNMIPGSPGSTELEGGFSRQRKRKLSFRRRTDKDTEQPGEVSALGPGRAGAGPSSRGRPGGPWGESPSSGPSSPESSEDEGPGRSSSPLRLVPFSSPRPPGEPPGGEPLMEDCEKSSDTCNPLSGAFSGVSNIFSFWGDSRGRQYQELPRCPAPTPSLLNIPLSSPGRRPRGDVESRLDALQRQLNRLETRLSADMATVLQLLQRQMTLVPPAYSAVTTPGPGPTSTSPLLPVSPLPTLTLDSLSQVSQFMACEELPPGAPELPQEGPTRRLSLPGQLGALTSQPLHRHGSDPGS
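U2OS cells transduced with wild-type KCNH2 virus are loaded with FluxOr dye for 45 min, and thallium flux is measured in kinetic reads before and after stimulation buffer. Rate constants are normalized to DMSO controls.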
KCNH2 3.1 block: qHTS for Inhibitors of KCHN2 3.1: Mutant qHTS; AID 720553, 2013; U2OS KCNH2 3.1, thallium flux FluxOr; active compounds read low; activity change, % (tested at about 1.8 µM); 0.95% of 340,000 active; Potassium voltage-gated channel subfamily H member 2, brain isoform KCNH2 3.1 (human);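 active = maximum activity change below -70%; inconclusive = maximum activity change from -70% to -50%; inactive = maximum activity change above -50%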;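 also: thallium influx rate constant from kinetic fluorescence after stimulation buffer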
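Thallium flux read-out: FluxOr dye with Red40 quencher in HBSS/HEPES, 45 min at RT. Rate constants from kinetic reads were normalized to positive and negative DMSO controls. Cells: U2OS virally expressing the 3.1 isoform.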
Hits are given with their value. Unless noted, calls follow the shape of the dose curve; as a rule, active = well fitted curve in the direction sought with a large enough effect; inconclusive = small, poorly fitted or top-dose-only effect, or another doubt; inactive = no such curve, though single readings can be large; an effect the other way counts as inactive or inconclusive.

Results for Cc1cc(OCC#N)nc(N)n1 ?
KB-V1 MDR tox: inactive; KB-3-1 tox: inactive; SW480 rereplic: inactive; MCF10A rereplic: inactive; KCNH2 3.1 block: inactive

How did CC(C)N1CC(O)=C(c2nc3ccccc3[nH]2)C1=N do in these assays?
KB-V1 MDR tox: inactive; KB-3-1 tox: inactive; SW480 rereplic: inactive; MCF10A rereplic: inactive; hERG WT inh: inactive; KCNH2 3.1 block: inactive

How did Cc1ccc(Cn2nc(C)c(NC(=O)CSc3nc4c(c(C(F)(F)F)n3)CCc3ccccc3-4)c2C)cc1 do in these assays?
KB-V1 MDR tox: 4.1µM; KB-3-1 tox: inconclusive; SW480 rereplic: inactive; MCF10A rereplic: inconclusive; hERG WT inh: inactive; KCNH2 3.1 block: inactive

How did Cc1cccc(C2c3[nH]c4ccccc4c3CCN2C(=O)Cc2n[nH]c(C)n2)n1 (stereo unspecified) do in these assays?
KB-V1 MDR tox: inactive; KB-3-1 tox: inactive; SW480 rereplic: inactive; MCF10A rereplic: inactive; hERG WT inh: inactive; KCNH2 3.1 block: inactive

How did COc1cc(CCCN2C(=S)NC[C@@H]2c2ccccc2)cc(OC)c1OC do in these assays?
KB-V1 MDR tox: inconclusive; KB-3-1 tox: inactive; SW480 rereplic: inactive; MCF10A rereplic: inactive; hERG WT inh: inactive; KCNH2 3.1 block: -94

How did COc1cccc(-c2nn(C)c3sc(C(=O)NCCCN(C)Cc4ccccc4)cc23)c1 do in these assays?
KB-V1 MDR tox: inactive; KB-3-1 tox: inconclusive; SW480 rereplic: 16µM; MCF10A rereplic: inconclusive; hERG WT inh: inactive; KCNH2 3.1 block: inactive

Results for C/C(=N\NC(=O)COc1ccc(C)cc1Br)c1cc([N+](=O)[O-])cs1 ?
KB-V1 MDR tox: inconclusive; KB-3-1 tox: 20.6µM; SW480 rereplic: 9.2µM; MCF10A rereplic: 8.2µM; hERG WT inh: inactive; KCNH2 3.1 block: inactive

Results for O=[N+]([O-])c1ccc(NCCCN2CCOCC2)c([N+](=O)[O-])c1 ?
KB-V1 MDR tox: inactive; KB-3-1 tox: inactive; SW480 rereplic: inactive; MCF10A rereplic: inactive; hERG WT inh: inactive; KCNH2 3.1 block: inactive

Results for CCn1c(C)nc2cc(S(=O)(=O)N3CCCC3)ccc21 ?
KB-V1 MDR tox: inactive; KB-3-1 tox: inactive; SW480 rereplic: inactive; MCF10A rereplic: inactive; hERG WT inh: inactive; KCNH2 3.1 block: inactive

What do the screens show for `Cc1ccc2c(c1)[C@H]1[C@H](CO2)[C@H](c2ccccc2)[C@]2(C)C(=O)Nc3ccc(Br)cc3C(=O)N12`?
KB-V1 MDR tox: inactive; KB-3-1 tox: inactive; SW480 rereplic: inconclusive; MCF10A rereplic: inactive; hERG WT inh: inactive; KCNH2 3.1 block: inactive

What do the screens show for `CCn1c2ccccc2c2cc(NC(=O)CSc3nnc(-c4ccccc4)o3)ccc21`?
KB-V1 MDR tox: inconclusive; KB-3-1 tox: inactive; SW480 rereplic: 0.65µM; MCF10A rereplic: inconclusive; hERG WT inh: inactive; KCNH2 3.1 block: inactive

How did FC1(F)Oc2ccc(-c3ccc4ncnc(NCc5cccs5)c4c3)cc2O1 do in these assays?
KB-V1 MDR tox: inactive; KB-3-1 tox: inconclusive

What do the screens show for `NC(=O)C1CCN(c2ncc(-c3cccc(N4CCCCC4)c3)s2)CC1`?
KB-V1 MDR tox: inactive; KB-3-1 tox: inactive

How did CCOc1ccc(C(=O)Nc2cc(-c3nc4ccccc4[nH]3)ccc2C)cc1[N+](=O)[O-] do in these assays?
KB-V1 MDR tox: inactive; KB-3-1 tox: inactive; SW480 rereplic: inactive; MCF10A rereplic: inactive; hERG WT inh: inactive; KCNH2 3.1 block: -86

Results for O=NN(C(=O)NC1CCC(C(=O)O)CC1)C1CCC(C(=O)O)CC1 (stereo unspecified) ?
KB-V1 MDR tox: inactive; KB-3-1 tox: inactive

What do the screens show for `Cc1cc(C)cc(NS(=O)(=O)c2ccc3c(c2)c(=O)n(C)c(=O)n3C)c1`?
KB-V1 MDR tox: inconclusive; KB-3-1 tox: 8.2µM; SW480 rereplic: inactive; MCF10A rereplic: inactive; hERG WT inh: inactive; KCNH2 3.1 block: inactive
